Reference: PubChem BioAssay AID1159580 (chemical genetic matrix, 2015)
In all, about 5,500 compounds went through this assay and about 2,000 (36%) were called active. Roughly 18% stayed inconclusive and do not appear here. Cut-off read from the data, not from the text of the source: active = normalized growth mostly below about 0.91 (no sharp cut-off); inconclusive = no clear call, values can overlap the other calls; inactive = mostly above about 0.92. Some of the results follow.

Assay: chemical genetic growth profiling, strain panel (AID 1159580);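 note: tested at 20 µM; growth read once vehicle control cultures reached saturation at 30 °C; 1 = growth at the plate median or of vehicle wells; lower values mean less growth of the strain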
Details: S. cerevisiae deletion strains, growth OD

Measured: normalized growth

CC(=O)OCC(=O)[C@@]1(O)CC[C@H]2[C@@H]3CCC4=CC(=O)CC[C@]4(C)[C@H]3C(=O)C[C@@]21C
inactive: locus YAL040C, strain CLN3, hits give low values 0.998 | locus YER002W, strain NOP16, hits give low values 0.991 | locus YGR078C, strain PAC10, hits give low values 1 | locus YNL175C, strain NOP13, hits give low values 0.985 | locus YNL197C, strain WHI3, hits give low values 0.982 | locus YNL224C, strain SQS1, hits give low values 1.01 | locus YOR083W, strain WHI5 (second series), hits give low values 0.976
